The whole screen tested about 5,500 compounds, of which about 2,000 (36%) were called active. Inconclusive results (about 18%) are left out. No stated cut-off is given here; in the data, active means normalized growth mostly below about 0.91 (no sharp cut-off); inconclusive means no clear call, values can overlap the other calls; inactive means mostly above about 0.92. This is one part of the list.
Assay: chemical genetic growth profiling, strain panel (AID 1159580);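 further: tested at 20 µM; growth read once vehicle control cultures reached saturation at 30 °C; 1 = growth at the plate median or of vehicle wells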
Conditions: S. cerevisiae deletion strains, growth OD

Measured: normalized growth

CCN(CC)C(C)C(=O)N1c2ccccc2Sc2ccccc21 (stereo not given)
inactive: locus YAL013W, strain DEP1, stronger effect = lower value 1 | locus YAL040C, strain CLN3, stronger effect = lower value 1.02 | locus YCL061C, strain MRC1 (second series), stronger effect = lower value 1.01 | locus YDR363W, strain ESC2, stronger effect = lower value 1 | locus YER002W, strain NOP16, stronger effect = lower value 1.02 | locus YGR229C, strain SMI1, stronger effect = lower value 1.04 | locus YJR075W, strain HOC1, stronger effect = lower value 1.07 | locus YMR263W, strain SAP30, stronger effect = lower value 1.01 | locus YMR307W, strain GAS1, stronger effect = lower value 0.999 | locus YNL128W, strain TEP1, stronger effect = lower value 0.997 | locus YNL175C, strain NOP13, stronger effect = lower value 1.04 | locus YNL197C, strain WHI3, stronger effect = lower value 1.03 | locus YNL224C, strain SQS1, stronger effect = lower value 1.02 | locus YOR083W, strain WHI5 (second series), stronger effect = lower value 1.02 | locus YPL241C, strain CIN2, stronger effect = lower value 1.01

Source: PubChem BioAssay AID1159580 (chemical genetic matrix, 2015)
